# Compound activity (PubChem)
# Shn3 3UTR inh: reduction of Shn3 3'UTR firefly luciferase signal, primary screen, Schnurri-3 inhibitor project, cell-based, Clone20 osteoblasts, set 2; Clone20 osteoblast Shn3 3'UTR firefly luciferase, 24 h; inhibition, % at 12.5 µM; 360,000 tested, 0.52% active; AID 588674, 2011;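 active = mean inhibition of at least 75% with every replicate also reaching 75%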;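 note: 0% = median of neutral control wells and 100% = pilot-screen positive control compound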
# CF NFkB block: inhibitors of PAF-induced NF-kB signaling, primary screen, cell-based, GFP fluorescence, uHTS; inhibition, % at 5 µM; KKLEB NF-kB-GFP reporter, GFP fluorescence overnight; 360,000 tested, 0.86% active;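 active = at least 50% inhibition at 5 µM, scaled per plate between neutral and stimulator controls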;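 note: PAF is a Pseudomonas aeruginosa culture filtrate used as stimulus; plate controls were PAF-stimulated DMSO wells for no effect and unstimulated DMSO wells for full effect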
# Peg3 promoter: Peg3 promoter-driven luciferase inhibitors, primary screen, cell-based, HeLa, luciferase luminescence; HeLa PEG-Prom luciferase reporter, overnight; inhibition, % at 20 µM; 360,000 tested, 1.7% active; AID 588405, 2011;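 active = inhibition of at least 50% at 20 µM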
# KKLEB cytotox: cytotoxicity in KKLEB CF airway cells, primary screen, cytotoxicity control for CF NF-kB inhibitor project, cell-based, uHTS, fluorescence assay plates. KKLEB CF airway cells viability, ATPlite luminescence, overnight; hits give low values; cells stimulated with P. aeruginosa culture filtrate. 360,000 tested, 0.36% active. AID 602141, 2011. activity change (cytotoxicity), % at 5 µM;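 active = corrected activity change at or below -50% at 5 µM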
# HIF-2a inh: HIF-2a reporter inhibitors, primary screen, luminescence, 786-0 RCC cells; 786-0 RCC cells HIF-2a reporter, luciferase luminescence, overnight; inhibition, % at 18.8 µM; 360,000 tested, 0.72% active; AID 624352, 2012;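 active = inhibition of the luminescence signal of 40% or more relative to plate controls, in a single-dose primary screen at 18.75 µM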
# CF NFkB conf: inhibitors of PAF-induced NF-kB signaling, retest, confirmation, cell-based, GFP fluorescence, single concentration. KKLEB CF airway cells, overnight. 1,300 tested, 64% active. inhibition, % at 5 µM. AID 602472, 2012. shares compounds with CF NFkB block; in the data active = inhibition above about 40%;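 note: stimulus PAF is a Pseudomonas aeruginosa filtrate and not platelet activating factor; plate controls were DMSO wells with stimulus for no effect and unstimulated DMSO wells for full effect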
# An asterisk follows results filed as active; · = not tested or not shown; ! = a repeat was not active. An excerpt weighted towards active compounds, which were near 2.6% of everything screened.
SMILES,Shn3 3UTR inh,CF NFkB block,Peg3 promoter,KKLEB cytotox,HIF-2a inh,CF NFkB conf
CCN1CCN(Cc2ccc(NC(=O)c3ccc(C)c(NC(=O)c4cccc5[nH]ccc45)c3)cc2C(F)(F)F)CC1,49.4,54.4*!,41.8,-15.3,-22.7,49.3*
Cc1cccc(C)c1NC(=O)CCCSc1nc2ccccc2s1,1.5,7.6,-39.8,5.0,-54.5,·
COc1ccc2c(c1)C(C)=CC(C)(C)N2S(=O)(=O)c1ccc(C)cc1,59.3,48.9,30.6,-26.8,12.1,·
CCOc1cccc(SCc2noc(C(=O)NCC3CCCO3)c2C(=O)O)c1 (stereo unspecified),-2.9,6.6,9.5,-0.7,5.6,·
C[C@@H]1CN([C@H](C)CO)C(=O)CCCn2nncc2CO[C@@H]1CN(C)S(=O)(=O)c1ccc(F)cc1,4.1,2.5,-2.3,6.2,7.0,·
Cc1onc(-c2c(F)cccc2Cl)c1C(=O)Nc1cc(S(=O)(=O)N2CCCCC2)ccc1O,-1.7,56.0*,41.6,-13.6,2.1,47.5*
COc1ccc(-c2csc3ncnc(NCCO)c23)cc1,18.1,76.7*,13.1,-4.9,35.9,86.2*
O=C(O)c1ccc(S(=O)(=O)NN=Cc2c[nH]c3ccccc23)cc1,6.5,11.9,0.8,-18.0,11.4,·
CCC(C)NC(=O)c1ccc2c(Cl)c3c(nc2c1)CCC3 (stereo unspecified),-82.4,4.3,-242.5,-11.2,-330.6,·
CC[C@H](C)[C@H]1CNC(=S)N1CC1CCN(CCCC2CCCC2)CC1,-14.5,5.7,-6.1,10.7,5.3,·
CN1C2CCC1/C(=C/c1cccn1C)C(=O)/C2=C\c1cccn1C,-34.2,-11.8,3.8,9.8,5.4,·
O=C(N/N=C/c1ccccc1)c1[nH]c2ccc(Br)cc2c1-c1ccccc1,-2.5,61.0*,-1.1,-34.5,30.5,85.4*
COc1ccc(Cl)cc1NC(=O)CN(C)C(=O)CSc1ccc2c(c1)OCCO2,8.4,0.7,16.8,-16.2,6.4,·
COc1ccc(-c2cncnc2-c2ccc(OC)cc2O)cc1,0.5,61.9*,7.6,-8.8,19.1,82.9*
Cc1ccc(S(=O)(=O)Nc2nc3ccccc3nc2Nc2cccc(S(=O)(=O)N3CCCC3)c2)cc1,25.6,68.8*,36.7,-43.7,-49.0,70.8*
O=C1CNC(=S)N1C1CCCCCC1,0.9,5.3,8.2,0.5,7.1,·
Oc1ccc(Cl)cc1Cc1cc(Cl)ccc1O,24.9,77.0*,42.0,29.6,-7.7,90.2*
Clc1ccc(CSc2nnc(-c3ccncc3)o2)cc1,1.8,70.4*,-14.3,-4.8,-42.1,61.6*
Cc1c(N=C2N=C(NC(=O)Nc3ccc(Cl)cc3)c3ccccc32)c(=O)n(-c2ccccc2)n1C,3.1,51.2*,18.7,-41.2,1.0,18.3
CCN1CCN(Cc2ccc(NC(=O)c3ccc(C)c(NC(=O)N4CCNC4=O)c3)cc2C(F)(F)F)CC1,7.0,50.3*,0.5,-1.2,3.5,60.1*
O=c1c(-c2c(O)cc(O)c3c2O[C@H](c2ccc(O)cc2)CC3)c(-c2ccc(O)cc2)oc2cc(O)cc(O)c12,-30.3,75.4*,46.8,-0.1,2.1,101.4*
C=CCn1cnc2c(c1=O)c1nc3ccccc3nc1n2/N=C/c1cc(OC)c(OC)c(OC)c1,65.8,50.9*,1.3,11.2,-57.2,116.6*
COc1cc(CNCc2c[nH]c3ccccc23)cc(OC)c1,53.5,-10.6,-225.5,-1.2,13.5,·
O=C(Nc1ccc(N2CCN(C(=O)c3ccccc3F)CC2)cc1)c1cncc(Br)c1,14.8,68.9*,8.1,-1.4,20.0,76.3*
CC(OC(=O)CCN=C1NS(=O)(=O)c2ccccc21)C(=O)Nc1ccc(N(C)C)cc1 (stereo unspecified),-17.8,12.4,-6.1,2.7,0.7,·
SMILES,Shn3 3UTR inh,CF NFkB block,Peg3 promoter,KKLEB cytotox,HIF-2a inh,CF NFkB conf
CNC(=O)c1c(NC(=O)C2=COCCO2)sc(C)c1C,-46.2,-25.6,0.0,-0.2,-7.3,·
O=c1cc(-c2ccccc2Cl)oc2c([N+](=O)[O-])c(O)cc(O)c12,-2.8,94.4*,98.1*,13.7,-11.0,109.8*
CC1(C(=O)N2CCCCC2)CCN1C(=O)C1(c2ccccc2)CC1 (stereo unspecified),-10.0,-13.6,0.9,15.6,15.5,·
COc1ccc(NC(=O)c2ccc([N+](=O)[O-])o2)cc1,9.1,50.9*,42.6,-11.2,-4.2,34.2
C#CCN(C[C@@H]1[C@@H](OC(=O)NCc2ccccc2F)[C@@H](OC(=O)NCc2ccccc2F)Cn2c(=O)n(CCCCCC)c(=O)n21)S(=O)(=O)c1ccc(C)cc1,18.6,16.9,-0.7,5.5,6.4,·
O=C(CSc1nc(C2CC2)nc2ccccc12)Nc1ccccc1Cl,-0.4,59.6*,8.7,-35.6,2.0,7.8
COc1ccc(C2CC(c3ccccc3)=NN2C(=O)COC(=O)c2ccc(S(C)(=O)=O)cc2)cc1 (stereo unspecified),14.5,54.8*,8.0,20.5,-25.7,46.0*
Cc1cccc(NS(=O)(=O)c2ccc(C)c(C(=O)NC3CCN(Cc4ccccc4)CC3)c2)c1,19.8,-7.1,0.8,-1.3,10.1,·
O=C(Cn1cc(C(F)(F)F)cc(Cl)c1=O)NCc1ccccc1,-41.6,6.8,-155.2,-6.8,-161.9,·
Cc1ccc(NC(=O)c2nc[nH]c2C(=O)NCCN(CCNC(=O)c2[nH]cnc2C(=O)Nc2ccc(C)cc2)CCNC(=O)c2[nH]cnc2C(=O)Nc2ccc(C)cc2)cc1,18.8,21.1,23.9,-23.3,-24.9,·
O=C(CCS(=O)(=O)c1ccc(Br)s1)NCc1ccc2c(c1)OCO2,11.8,3.8,11.1,0.7,8.8,·
CCN1CCN(Cc2ccc(NC(=O)c3ccc(C)c(NC(=O)c4cc(-c5ccc(Br)cc5)n[nH]4)c3)cc2C(F)(F)F)CC1,11.6,51.1*,41.1,-24.7,-22.3,66.6*
O=C(NCCCSc1ccccc1)c1cc(Cl)ccc1O,21.5,57.5*,36.5,-39.1,-22.3,75.5*
Nc1nc(-c2ccccc2)nc(-c2ccccc2O)n1,-32.1,56.6*,0.7,-13.9,-194.6,-38.4
COc1ccc(Br)cc1CN(C)CC(=O)Nc1c(Cl)ccc(C)c1Cl,14.1,2.0,20.9,0.5,15.5,·
CCOC(=O)N1CCN(C(=O)C(C)N(c2ccc(Oc3ccccc3)cc2)S(C)(=O)=O)CC1 (stereo unspecified),36.2,-5.4,16.2,-2.4,5.7,·
C[C@@H](NC(=O)c1coc(=O)c(Br)c1)c1ccccc1,15.8,73.8*,98.9*,-5.7,9.8,60.1*
